This passage reports inhibition results from PubChem BioAssay AID652257 (The Scripps Research Institute Molecular Screening Center, 2013).

By inhibition is commonly meant the relative decrease from the control value, in per cent.

Structures are written as SMILES. In all, about 370,000 compounds went through this assay and about 4,800 (1.3%) were called active.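 The calls were made as follows: active = inhibition above about 21% made by adding two undisclosed values (limit read from the data); inactive = the rest.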 For the sample, actives were picked, then their nearest neighbours and some compounds at random.

Protein arginine N-methyltransferase 1 (Homo sapiens), sequence (Q99873 whole entry, looked up): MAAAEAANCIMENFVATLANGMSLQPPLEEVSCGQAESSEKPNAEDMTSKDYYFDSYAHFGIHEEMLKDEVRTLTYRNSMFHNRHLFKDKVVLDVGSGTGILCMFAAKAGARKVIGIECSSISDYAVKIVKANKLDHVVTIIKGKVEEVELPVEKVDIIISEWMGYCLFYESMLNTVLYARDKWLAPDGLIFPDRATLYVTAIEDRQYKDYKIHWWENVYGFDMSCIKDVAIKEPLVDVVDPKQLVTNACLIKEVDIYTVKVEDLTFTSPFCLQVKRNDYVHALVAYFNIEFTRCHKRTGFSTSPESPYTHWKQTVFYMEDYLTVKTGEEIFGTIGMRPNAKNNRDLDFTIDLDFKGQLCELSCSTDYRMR

The test concerns the target Protein arginine N-methyltransferase 1 (Homo sapiens) (UniProt Q99873). The test can be described thus: PRMT1 methyltransferase inhibitors, primary screen, biochemical, fluorescence polarization (AID 652257). The settings on record: recombinant PRMT1, activity-based probe fluorescence polarization; at 2.79 µM; stronger effect = higher value.
In the case of `Cc1ccsc1-c1cc(C(=O)O)c2c(ccc3ccccc32)n1`, the inhibition was -0.02% (inactive).
For the compound `CN[C@H]1C[C@H]2c3cc(N4CCOCC4)ccc3CCN2C[C@H]1[C@H](C)O`, the inhibition was 1.75% (inactive).
The value for `COc1ccccc1-n1c(-c2cc(-c3ccco3)[nH]n2)n[nH]c1=S` was 35.1% (active).
For the compound `CCOC(=O)[C@]12CCCC3=C1N(CCC3)C(=O)[C@@H](CC(=O)NCC13CC4CC(CC(C4)C1)C3)C2`, the inhibition was -3.58% (inactive).
With `CCOC(=O)C1=C(C)NC2=C(C(=O)CC(C)(C)C2)C1c1ccc2c(c1)OCO2` (centres undefined), the inhibition is -1.8% (inactive).
As to `COc1cccc2c1OCC(CN1CCN(C3CCCCC3)C(CCO)C1)=C2` (centres undefined), the inhibition was -3.92% (inactive).
For `O=C(Nc1ccc(Cl)cc1)Nc1ccc(Oc2cccnc2)nc1`, the inhibition was 1.37% (inactive).
The value for `CC(=O)O[C@@]1(C(C)=O)CCC2[C@H]3C=C(C)C4=CC(=O)CC[C@@]4(C)C3CC[C@]21C` (some centres undefined) was -2.39% (inactive); that for `O=C1CC(N2CCN(c3ccc(F)cc3)CC2)C(=O)N1c1ccccc1` (centres undefined) was 21.5% (active).
For `COc1ccc(CN(CCN2CCOCC2)C(=O)c2ccc(C)cc2)cc1OC` the value was 2.63% (inactive); for `Cc1ccc(NC(=O)Cn2sc3ccccc3c2=O)cc1`, 91.8% (active); for `Cc1ccccc1NC(=O)COC(=O)c1ccc(Sc2ncn[nH]2)c([N+](=O)[O-])c1`, -0.43% (inactive).
For `Cc1cc(NC(=O)COC(=O)/C=C/c2ccc(C)o2)no1` the value was 5.65% (inactive).
For `COc1ccc(N=Nc2c(-c3ccc(OC)cc3)[nH]oc2=O)cc1`, the inhibition is -0.55% (inactive).
In the case of `CCS(=O)(=O)Nc1cc(C(=O)OC)ccc1C(=O)OC`, the inhibition is 4.51% (inactive).
As to `Nc1scc[n+]1Cc1cccc2cccnc12`, the inhibition was -6.71% (inactive).
Regarding `COc1ccc(Cl)cc1C=CC=Nc1ccc(S(N)(=O)=O)cc1`, the inhibition is -7.11% (inactive).
For `O=S1(=O)c2ccc(N3CCN(Cc4ccccc4F)CC3)cc2Oc2ccccc2CN1Cc1cn(Cc2ccc(Cl)cc2)nn1` the value was -3.79% (inactive); for `O=C(OCc1cn([C@@H]2C[C@H](c3ccc(Cl)cc3)N(Cc3cccs3)C[C@H]2O)nn1)c1ccccc1`, 6.65% (inactive); for `CCN1C(=O)N[C@@H]2C[C@H](C(=O)N3CCCC3)[C@H](C)[C@H](c3ccccc3)C[C@@H]21`, -4.4% (inactive).
As to `COc1ccc(N2CCN(CCNS(=O)(=O)c3ccc(Cl)s3)CC2)cc1`, the inhibition is -1.47% (inactive).
Turning to `N#Cc1c(N2CCCCC2)nc(N)c2c(N)nc(SCC(=O)O)cc12`, the inhibition was 29.1% (active).
Regarding `C=CCSC1=C(C#N)C(c2cc(Br)c(O)c(OC)c2)CC(=O)N1` (centres undefined), the inhibition was 23.6% (active).
`Cc1ccc2nc(CN(C)C(=O)[C@@H](Cc3ccccc3)NC(=O)[C@H]3O[C@@H](n4ccc(=O)[nH]c4=O)[C@H](O)[C@@H]3O)[nH]c2c1`: the inhibition is 1.16% (inactive).
Consider `CC(C)(C)NC(=O)C(c1cccnc1)N(C(=O)c1cnco1)c1ccc(C(C)(C)C)cc1` (centres undefined), for which the inhibition was 1.45% (inactive).
On to `Cc1ccc(-c2nnc(SCC(=O)Nc3ccc(Oc4ccccc4)cc3)n2Cc2ccco2)cc1`, for which the inhibition is 4.18% (inactive).
Regarding `O=C(CCSc1ccccc1)NCCSc1ccccn1`, the inhibition was -0.03% (inactive).
On to `COC(=O)C[C@@H]1CC[C@@H]2[C@@H](COc3ccc(NC(=O)Nc4ccc(F)c(F)c4)cc3C(=O)N2C)O1`, for which the inhibition is -0.15% (inactive).
Turning to `Cc1cc(C(=O)OCC(=O)c2c(N)n(C)c(=O)n(C)c2=O)c(C)o1`, the inhibition was -0.81% (inactive).
For `COc1ccc(N2C(=O)CC(N3CCC(C(N)=O)CC3)C2=O)cc1` (centres undefined), the inhibition was 62.3% (active).
For `COc1ccc(N2C(=O)CC(Nc3ccc(F)cc3)C2=O)c([N+](=O)[O-])c1` (centres undefined) the value was 2% (inactive); for `Cc1ccc(C)c(S(=O)(=O)N(C)c2ccc(OC(=O)C3CCN(C(=O)c4ccc(F)cc4)CC3)cc2)c1`, 0.47% (inactive).
Consider `CCC(=O)c1c(CC)c2n3c1=CC[C@H]3CC(Br)C=2` (some centres undefined), for which the inhibition is 0.28% (inactive).
For `COc1cc2[nH]c(=S)n(Cc3ccc(F)cc3)c(=O)c2cc1OC`, the inhibition was 1.22% (inactive).
The value for `COc1cc(C2C(C#N)=C(C)NC3=C2C(=O)CC(C)(C)C3)ccc1O` (centres undefined) was -0.43% (inactive); that for `CCOC(=O)c1c(N=CN(C)C)c(C#N)c2n1CCCC2` was -2.76% (inactive).
Consider `O=C(O)C1CCN(S(=O)(=O)N2CCOCC2)CC1`, for which the inhibition was 0.67% (inactive).
With `COc1ccc(/C=N/n2c(C)cc(C)cc2=O)cc1`, the inhibition was -4.04% (inactive).
In the case of `CCOC(=O)N1CCN(C(=O)C[C@@H]2C(=O)N(CCc3ccc(Cl)cc3)C3=CCCC[C@]32C(=O)OCC)CC1`, the inhibition is 0.68% (inactive).
Regarding `C=C(C)CNC(=S)/N=c1\scc(C)n1CC`, the inhibition is 2.72% (inactive).
`Cc1ccccc1NC(=O)CSC1=NCCN1`: the inhibition is 9.55% (inactive).
For `Cc1cccc(CS(=O)(=O)c2ncc(Cl)c(C(=O)Nc3ccc(F)cc3)n2)c1`, the inhibition is 31.4% (active).
For `COc1ccc(-n2c(COc3ccc(C)cc3)nnc2SCC(=O)Nc2ccc(Oc3ccccc3)cc2)cc1` the value was -3.87% (inactive); for `C=CCn1c(SCC(N)=O)nnc1-c1ccccc1OC`, 5.94% (inactive); for `CC(=O)N/C(=C\c1ccccc1)C(=O)OC(C)C(=O)N(C)c1ccccc1` (centres undefined), -2.28% (inactive).
On to `COc1ccc(C2CC(c3cccs3)=Nc3ccccc3S2)cc1OC` (centres undefined), for which the inhibition was 63.7% (active).
For the compound `Cc1ccc(/C=C(\C#N)C(=O)Nc2cccc3ncccc23)o1`, the inhibition was 24.4% (active).
Consider `CCn1c(C)c(C)c2cc(C(=O)N3CCN(c4cccc(C)c4C)CC3)ccc21`, for which the inhibition was 2.44% (inactive).
As to `C#CCCN([C@H](C(=O)OC)C(C)C)S(=O)(=O)c1ccc(F)cc1Br`, the inhibition was 1.71% (inactive).
As for `COC(=O)[C@]12C[C@H](CC(=O)NCCCN3CCCC3=O)C(=O)N(CCc3ccc(OC)c(OC)c3)C1=C[C@H](COCc1ccccc1)O[C@@H]2C`, the inhibition is -1.4% (inactive).
In the case of `O=C(/C=C/c1cn(-c2ccccc2)nc1-c1ccc2c(c1)OCCO2)NCCCN1CCOCC1`, the inhibition is 3.18% (inactive).
With `CN(C)c1ccc(NC(=O)NC2CCCCN(Cc3ccc(Cl)cc3)C2=O)cc1` (centres undefined), the inhibition is 4.83% (inactive).
Turning to `Cc1ccc(C(=O)NCC(=O)NC2CC2)cc1`, the inhibition was -3.08% (inactive).
The value for `CC1=CC(C)(C)Nc2ccc(OC(=O)CN3C(=O)C4CCCCC4C3=O)cc21` (centres undefined) was 0.85% (inactive); that for `COc1cc2c(cc1OC)C(c1ccccc1Br)NC(=O)C2` (centres undefined) was 4.47% (inactive); that for `Cc1ccnc(SC2CC(=O)N(c3ccccc3)C2=O)n1` (centres undefined) was 8.05% (inactive).
For `O=c1c2ccccc2c(-c2ccc(Br)cc2)nn1Cc1ccccc1` the value was 3.02% (inactive); for `O=C(CN1CCN(c2ccc(O)cc2)CC1)NC1CCCc2ccccc21` (centres undefined), 26.1% (active).
For `COc1ccc(N2CCN(CCNS(=O)(=O)c3ccc(C(C)(C)C)cc3)CC2)cc1`, the inhibition was 0.09% (inactive).
As for `Cc1ccc(-n2nc(-c3ccco3)cc2C(=O)NCc2cccnc2)cc1`, the inhibition was 35.6% (active).
Consider `CCOc1ccc2[nH]c(=S)sc2c1`, for which the inhibition was 10.4% (inactive).
For `Cc1ccc(S(=O)(=O)N2CCN(C(=O)c3ccccc3-c3nc4ccccc4s3)CC2)c(C)c1`, the inhibition is 6.86% (inactive).
Consider `COc1ccc(C(=O)N2CCN(c3ccc(C(C)=O)cc3F)CC2)cc1S(=O)(=O)NC1CC1`, for which the inhibition is 2.01% (inactive).
For `N[C@@H](Cc1ccccc1)C(=O)N1CCC[C@@H]1C(=O)N1CCC2CCN(S(=O)(=O)c3ccccc3)CC21` (some centres undefined), the inhibition is 3.14% (inactive).
For `Cc1ccn(C(CC(=O)c2ccc(Br)cc2)C(=O)O)n1` (centres undefined) the value was 23.6% (active); for `CC(=O)Nc1ccc(NS(=O)(=O)c2cc(C)sc2C)cc1`, 3.68% (inactive).
For `Cc1cc(NC(=O)CSCC(=O)NC(C)c2ccccc2)no1` (centres undefined) the value was -1.57% (inactive); for `Cc1ccnc(-n2sc3ccccc3c2=O)n1`, 90.7% (active).
In the case of `C#CCN([C@H](C(=O)OC)C(C)CC)S(=O)(=O)c1ccccc1Br` (some centres undefined), the inhibition is 1.85% (inactive).
